Test results as given in PubChem BioAssay (NCATS).
Inconclusive results are not listed. Active and inactive are the calls of the source. Unless noted, calls follow the shape of the dose curve; as a rule, active = well fitted curve in the direction sought with a large enough effect; inconclusive = small, poorly fitted or top-dose-only effect, or another doubt; inactive = no such curve, though single readings can be large; an effect the other way counts as inactive or inconclusive. Where a SMILES comes first, the peptide text is derived from it. [ ]: non-standard residue; d: D form. Ala(indol-2-yl) = N[C@@H](Cc1cc2ccccc2[nH]1)C(=O)O; Aib = CC(C)(N)C(=O)O

Key:
[1] = Cytotoxicity counterscreen for inhibitors of SARS-CoV-2 cell entry (AID 1645845; calls by dose curve; also: nearly all actives have a fitted effect of over 50% in size; as to activity change, negative = cytotoxicity: % is scaled to controls: 0 for no effect and ±100 for the full control effect)
Procedure, shortened: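 After a 15 min room-temperature ATPLite 1step step, luminescence reflected ATP remaining in HEK293-ACE2 cells exposed to compound for 1 h plus 48 h at 37 C, with percent activity set by cell and no-cell controls.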

[2] = qHTS drug screen for cell cycle checkpoint inhibitors in PARPi-resistant BRCA-mutant ovarian cancer cell lines. (AID 1963452; calls by dose curve); conditions: PEO1/OlaR viability, CellTiter-Glo luminescence, 96 h, stronger effect = lower value
Procedure, shortened: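 PEO1, PEO4 and PEO1/OlaR ovarian cancer cells, 600 per well, exposed 96 h at 37C to a dilution series. Viability read by CellTiter-Glo luminescence, normalized to DMSO and empty wells; activity summarized as Z-AUC.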

[3] = target: Catechol O-methyltransferase (Homo sapiens) (UniProt P21964); test: Confirmatory Screen for Target Class Profiling of Small Molecule Inhibitors of Methyltransferases (AID 1745852); conditions: MTase-Glo luminescence, SAH detection, recombinant enzyme; measured here: COMT max response; stronger effect = lower value; as to activity change, negative = inhibition: % is scaled to controls: 0 for no effect and ±100 for the full control effect
Sequence of Catechol O-methyltransferase (Homo sapiens) (P21964 whole entry, looked up): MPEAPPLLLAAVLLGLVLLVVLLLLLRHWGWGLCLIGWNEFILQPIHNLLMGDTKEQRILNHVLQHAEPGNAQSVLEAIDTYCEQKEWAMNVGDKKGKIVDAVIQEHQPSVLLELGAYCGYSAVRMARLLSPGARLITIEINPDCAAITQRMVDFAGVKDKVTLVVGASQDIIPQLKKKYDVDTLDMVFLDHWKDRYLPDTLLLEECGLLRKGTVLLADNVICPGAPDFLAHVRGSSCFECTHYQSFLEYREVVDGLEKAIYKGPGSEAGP

[4] = target: Guanidinoacetate N-methyltransferase (Homo sapiens) (UniProt Q14353); test: as above; conditions: activity change, negative = inhibition: at 57.3 µM (top of the series) unless noted
[5] = target: Nicotinamide N-methyltransferase (Homo sapiens) (UniProt P40261); test: as above; conditions: MTase-Glo luminescence, SAH detection, recombinant enzyme; measured here: NNMT max response; stronger effect = lower value
Sequence of Nicotinamide N-methyltransferase (Homo sapiens) (P40261 whole entry, looked up): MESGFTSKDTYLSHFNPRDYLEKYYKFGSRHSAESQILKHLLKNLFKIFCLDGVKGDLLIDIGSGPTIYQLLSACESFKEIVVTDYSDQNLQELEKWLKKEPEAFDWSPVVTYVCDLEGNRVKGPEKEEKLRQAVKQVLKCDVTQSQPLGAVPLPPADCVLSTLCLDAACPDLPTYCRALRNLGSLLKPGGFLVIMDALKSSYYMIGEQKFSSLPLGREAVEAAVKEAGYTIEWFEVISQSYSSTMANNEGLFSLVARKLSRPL

[6] = target: Phenylethanolamine N-methyltransferase (Homo sapiens) (UniProt P11086); test: as above; conditions: MTase-Glo luminescence, SAH detection, recombinant enzyme; measured here: PNMT max response; stronger effect = lower value
Sequence of Phenylethanolamine N-methyltransferase (Homo sapiens) (P11086 whole entry, looked up): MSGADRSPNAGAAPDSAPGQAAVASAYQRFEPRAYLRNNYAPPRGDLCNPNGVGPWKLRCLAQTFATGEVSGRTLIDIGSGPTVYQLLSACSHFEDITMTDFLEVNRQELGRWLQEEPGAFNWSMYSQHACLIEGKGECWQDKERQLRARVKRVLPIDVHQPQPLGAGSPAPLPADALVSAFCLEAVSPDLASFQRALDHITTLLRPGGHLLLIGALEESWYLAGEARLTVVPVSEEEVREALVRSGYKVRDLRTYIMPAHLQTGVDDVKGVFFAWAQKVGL

[7] = test system: Zika virus NS2B-NS3 protease (unlinked complex); test: Primary screen GU Rhodamine qHTS for Zika virus inhibitors: Unlinked NS2B-NS3 protease assay (AID 1347159); also: % is scaled to controls: 0 for no effect and ±100 for the full control effect; nearly all actives have a fitted effect of over 60% in size
Procedure, shortened: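 In dose–response format, inhibition of unlinked protease (25 nM) was measured with 1.5 microM bis-peptide Rhodamine110 substrate. Aprotinin served as the intraplate control.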

[8] = Primary qHTS for inhibitors of nuclear receptor binding SET domain protein 2 (NSD2) in an RCH-ACV wild type WT cells (2C) (AID 1645877); also: nearly all actives have a fitted effect of over 70% in size; also: potency is read from the fitted curve at half-maximal effect; as to activity change, negative = cell killing: % is scaled to controls: 0 for no effect and ±100 for the full control effect
[9] = Primary fluorescence-based thiol-reactive (MSTI) qHTS assay for identification of artifact compounds. (AID 1845221); also: nearly all actives have a fitted effect of over 65% in size; also: potency is read from the fitted curve at half-maximal effect;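 as to activity change, negative = thiol reactive: thiol-reactive compounds lower the probe fluorescence signal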
Procedure, shortened: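 A multi-concentration qHTS design tested compounds against 4 uM MSTI, pH 7.4 phosphate-buffered saline. Plates were protected from light for 1 h at room temperature before imaging fluorescence.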

KB-3-1 = test: Cytotoxic Profiling of Annotated Libraries Using Quantitative High-Throughput Screening (AID 1296008); conditions: Five cell lines viability, CellTiter-Glo ATP luminescence, 48-72 h; max response: stronger effect = lower value; also: nearly all actives have a fitted effect of over 60% in size; also: potency is read from the fitted curve at half-maximal effect
Procedure, shortened: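 Compounds were pin-transferred onto cells and incubated 48 or 72 hr at 37 degree Celsius, 95% humidity. CellTiter-Glo was added, plates sat 10 min at room temperature, then ATP-coupled luminescence was imaged as the viability read-out.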

HeLa = test: Primary qHTS to identify gynecologic anti-cancer compounds using libraries of approved drugs and bioactive compounds (AID 1345084); conditions: Gynecologic cancer cell panel viability, ATPlite luminescence, 48 h; series mostly up to 57.5 µM; also: nearly all actives have a fitted effect of over 55% in size; also: potency is read from the fitted curve at half-maximal effect
Procedure, shortened: (§1)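 ATP-based viability (ATPlite), 1,000 cells/well, 16 h pre-incubation, 48 h compound at 37 C, 5% CO2, 15 min RT before read.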

SKOV3 = test: as above; conditions: Gynecologic cancer cell panel viability, ATPlite luminescence, 48 h; series mostly up to 57.5 µM
Procedure, shortened: as §1

CAOV3 = test: as above; conditions: Gynecologic cancer cell panel viability, ATPlite luminescence, 48 h; series mostly up to 57.5 µM
Procedure, shortened: as §1

JEG-3 = test: as above; conditions: Gynecologic cancer cell panel viability, ATPlite luminescence, 48 h; series mostly up to 57.5 µM
Procedure, shortened: as §1

[10] = target: Glutathione peroxidase 1 (Homo sapiens) (UniProt P07203); test: Primary qHTS Assay for Inhibitors of Recombinant Selenoprotein Glutathione Peroxidase 1 (GPX1) (AID 1845191); also: nearly all actives have a fitted effect of over 65% in size; as to activity, negative = inhibition: % is scaled to controls: 0 for no effect and ±100 for the full control effect
Sequence of Glutathione peroxidase 1 (Homo sapiens) (P07203 whole entry, looked up): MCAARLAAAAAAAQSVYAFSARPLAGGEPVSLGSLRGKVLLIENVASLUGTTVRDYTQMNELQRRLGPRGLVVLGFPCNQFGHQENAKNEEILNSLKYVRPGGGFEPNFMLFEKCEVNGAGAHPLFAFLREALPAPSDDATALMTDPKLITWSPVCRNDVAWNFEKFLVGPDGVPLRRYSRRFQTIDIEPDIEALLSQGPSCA
Procedure, shortened: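 GPX1 10 nM, GR 100 nM, GSH 1 mM, NADPH 0.5 mM, CHP 0.5 mM (final). 30-min cpd preincubation, RT. Ex340/Em450 read t=0, t=15 min.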

[11] = P-glycoprotein substrates identified in KB-3-1 adenocarcinoma cell line, qHTS therapeutic library screen (AID 1346986); also: nearly all actives have a fitted effect of over 60% in size
Procedure, shortened: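 72 h cell-killing screen, 500 cells/well, CellTiter-Glo luminescence. Paired lines KB-3-1/KB-8-5-11; P-gp dependence checked by tariquidar co-treatment and HEK-293 MDR-19 versus empty-vector cells.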

With `CC(=O)O[C@H]1CC[C@H]2[C@@H]3CC[C@H]4CC(=O)C=C(C)[C@]4(C)[C@H]3CC[C@]12C` the Potency [1] was “inactive”.

In the case of `CC(=O)N1N=C(c2ccc(N)cc2)c2cc3c(cc2C[C@H]1C)OCO3`, the Potency [1] is reported as “inactive”, the Z-AUC [2] is reported as 0.45 (inactive) and the Z-AUC ([2]; measured here: PEO1 parental Z-AUC) is reported as 0.452. It also gave a Z-AUC ([2]; measured here: PEO4 Z-AUC) of 0.412.

`COc1cc(N2CCN(C)CC2)ccc1N` showed an activity [3] of -7.03%, an activity change, negative = inhibition [4] of -4.23% and an activity [5] of -3.44%. It also gave an activity [6] of -33.9%.

For `COC1CC(O[C@H]2CC[C@]3(C=O)C4CC[C@]5(C)[C@@H](C6=CC(=O)OC6)CC[C@]5(O)[C@@H]4CC[C@@H]3C2)OC(C)C1O[C@@H]1O[C@H](CO)[C@@H](O[C@@H]2O[C@H](CO)[C@@H](O)[C@H](O)[C@H]2O)[C@H](O)[C@H]1O` (stereo partly drawn), the Potency [7] was “inactive”, the Potency [8] was 123 nM (active) and the activity change, negative = thiol reactive [9] was -23.5% [at 11.5 µM] (inactive). The Potency (KB-3-1) was 174 nM (active), the Potency (HeLa) was 398 nM (active) and the Potency (SKOV3) was 398 nM (active).

In the case of `CC(=O)OC[C@]12C[C@H](OC(=O)CC(C)C)C(C)=C[C@H]1O[C@@H]1[C@H](O)[C@@H](OC(C)=O)[C@@]2(C)[C@@]12CO2`, the Potency [7] is reported as “inactive”, the Potency [9] is reported as “inactive” and the Potency (KB-3-1) is reported as 35.5 nM (active). The Potency (CAOV3) was 89.1 nM (active), the Potency (HeLa) was 158 nM (active) and the Potency (JEG-3) was 1000 nM (active).

For `C[C@@H]1C[C@@H](O)[C@]2(O)O[C@@H]3C[C@@]4(C=O)C(CC[C@@H]5C4CC[C@]4(C)[C@@](O)(C6=CC(=O)OC6)CC[C@]54O)C[C@H]3OC2O1` (stereo partly drawn), the Potency [8] was 1120 nM (active), the Potency [10] was “inactive” and the Potency [9] was 9220 nM (active). For the same compound, the Potency (KB-3-1) was 2240 nM (active) and the Potency (HeLa) was 3980 nM (active).

For `CC(=O)OC[C@]12C[C@H](OC(=O)CC(C)C)C(C)=C[C@H]1O[C@@H]1[C@H](O)C[C@@]2(C)[C@]12CO2`, the Potency [7] was “inactive”, the Potency [8] was 317 nM (active) and the Potency [10] was “inactive”. The Potency (KB-3-1) was 709 nM (active) and the Potency (CAOV3) was 4470 nM (active).

With `CC1=C[C@H]2O[C@@H]3C[C@H]4OC(=O)/C=C/C=C/C(=O)OCC/C(C)=C/C(=O)OC[C@@]2(CC1)[C@]4(C)[C@]31CO1` the Potency [7] was “inactive”, the Potency [8] was 3.2 nM (active) and the Potency [10] was “inactive”. The Potency [9] was “inactive”, the Potency (KB-3-1) was 20 nM (active) and the Potency (JEG-3) was 126 nM (active). For the same compound, the Potency (SKOV3) was 70.8 nM (active).

In the case of `CC(C)(NC(=O)[C@@H](N)Cc1ccc(O)cc1)C(=O)N[C@@H](Cc1cc2ccccc2[nH]1)C(=O)N[C@@H](Cc1ccccc1)C(=O)O` (H-Y[Aib][Ala(indol-2-yl)]F-OH), the outcome [11] is reported as “inactive [at 9.29 µM]”, the activity change, negative = cell killing [8] is reported as -2.68% [at 9.23 µM] (inactive) and the activity, negative = inhibition [10] is reported as 0.29% [at 9.52 µM] (inactive). The activity change, negative = thiol reactive [9] was 54.2% [at 11.5 µM] (inactive), the outcome (KB-3-1) was “inactive” and the activity change, negative = cytotoxicity (CAOV3) was 2.52% [at 11.6 µM] (inactive). For the same compound, the activity change, negative = cytotoxicity (HeLa) was 14.3% [at 11.6 µM] (inactive), the activity change, negative = cytotoxicity (JEG-3) was -21.6% [at 11.6 µM] (inactive) and the activity change, negative = cytotoxicity (SKOV3) was -8.69% [at 11.6 µM] (inactive).

For `CC[C@@H]1C[C@H]2CC[C@H](O2)[C@H](C)C(=O)O[C@@H](C)C[C@@H]2CC[C@@H](O2)[C@@H](C)C(=O)O[C@H](CC)C[C@H]2CC[C@H](O2)[C@H](C)C(=O)O[C@@H](C)C[C@@H]2CC[C@@H](O2)[C@@H](C)C(=O)O1`, the Potency [8] was 21.6 nM (active), the Potency [10] was “inactive” and the Potency (KB-3-1) was 38.5 nM (active). For the same compound, the Potency (CAOV3) was 398 nM (active), the Potency (HeLa) was 794 nM (active) and the Potency (JEG-3) was “inactive”.

In the case of `OCc1nnc2n1-c1ccc(Cl)cc1C(c1ccccc1Cl)=NC2`, the Potency [7] is reported as “inactive”, the Potency [10] is reported as “inactive” and the Potency [9] is reported as “inactive”. The max response (KB-3-1) was 8.98% (inactive), the Potency (CAOV3) was “inactive” and the Potency (HeLa) was “inactive”. For the same compound, the Potency (JEG-3) was “inactive” and the Potency (SKOV3) was “inactive”.

For `CC1CCCC(=O)CCC/C=C/c2cc(O)cc(O)c2C(=O)O1` (stereo not drawn), the Potency [11] was “inactive”, the outcome (KB-3-1) was “inactive” and the Potency (CAOV3) was “inactive”. The Potency (HeLa) was “inactive”, the Potency (JEG-3) was “inactive” and the Potency (SKOV3) was “inactive”.

In the case of `CC1=CC2OC3[C@H](O)C[C@@](C)([C@]34CO4)[C@@]2(CO)[C@H](O)C1=O` (stereo partly drawn), the Potency [7] is reported as “inactive”, the Potency [8] is reported as 1830 nM (active) and the Potency [10] is reported as “inactive”. For the same compound, the Potency [9] was “inactive”, the Potency (KB-3-1) was 4610 nM (active) and the Potency (JEG-3) was “inactive”.

In the case of `CO[C@H]1[C@H](O)[C@H](O[C@H]2CC[C@]3(C=O)C4CC[C@]5(C)[C@H](C6=CC(=O)OC6)CC[C@]5(O)C4CC[C@@H]3C2)O[C@@H](C)[C@@H]1O` (stereo partly drawn), the Potency [7] is reported as “inactive”, the Potency [8] is reported as 44.7 nM (active) and the Potency [9] is reported as “inactive”. For the same compound, the Potency (KB-3-1) was 39.9 nM (active), the Potency (CAOV3) was 100 nM (active) and the Potency (HeLa) was 126 nM (active).

For `C[C@H]1O[C@@H](O[C@H]2CC[C@]3(CO)C4CC[C@]5(C)[C@@H](C6=CC(=O)OC6)CC[C@]5(O)[C@@H]4CC[C@H]3C2)[C@H](O)[C@H](O)[C@@H]1O[C@@H]1O[C@H](CO)[C@@H](O)[C@H](O)[C@H]1O` (stereo partly drawn), the activity [3] was -90%, the activity change, negative = inhibition [4] was -0.722% [at 19.1 µM] and the activity [5] was -7.07%. The activity [6] was -1.28%, the Potency [10] was “inactive” and the Potency [9] was 3160 nM (active). The Potency (KB-3-1) was 1930 nM (active), the Potency (HeLa) was 3160 nM (active) and the Potency (SKOV3) was 2820 nM (active).
